Target: T1, Tyrosyl-tRNA synthetase, putative (Trypanosoma cruzi (strain CL Brener)) (UniProt Q4DSP6)
T1 sequence (whole entry): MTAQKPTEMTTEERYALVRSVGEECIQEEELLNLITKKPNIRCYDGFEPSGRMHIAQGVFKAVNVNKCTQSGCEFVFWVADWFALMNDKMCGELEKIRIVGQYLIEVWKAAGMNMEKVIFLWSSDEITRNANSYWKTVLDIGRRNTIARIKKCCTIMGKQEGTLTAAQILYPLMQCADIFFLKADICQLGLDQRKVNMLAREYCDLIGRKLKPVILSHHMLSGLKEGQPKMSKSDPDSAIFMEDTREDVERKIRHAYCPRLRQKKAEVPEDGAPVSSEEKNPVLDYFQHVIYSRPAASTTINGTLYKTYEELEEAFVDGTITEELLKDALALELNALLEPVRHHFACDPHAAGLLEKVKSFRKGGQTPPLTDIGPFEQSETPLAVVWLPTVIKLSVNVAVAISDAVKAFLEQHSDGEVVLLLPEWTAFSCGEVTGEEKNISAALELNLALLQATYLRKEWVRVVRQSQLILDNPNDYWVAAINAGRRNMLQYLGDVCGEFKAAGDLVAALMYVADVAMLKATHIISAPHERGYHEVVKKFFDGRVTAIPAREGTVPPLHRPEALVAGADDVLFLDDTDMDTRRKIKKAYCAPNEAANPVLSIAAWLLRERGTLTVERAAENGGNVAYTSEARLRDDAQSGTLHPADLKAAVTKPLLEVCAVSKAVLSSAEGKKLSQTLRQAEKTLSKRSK
Test: Trypanosoma cruzi tyrosyl tRNA synthetase (TcYRS) _High Tyrosine SOP; further: in the data most compounds retested in dose-response had high values
Assay type: functional
Design: scale not given: direction of the effect not stated beside the values
Conditions: 30 µM

Question: How did the Percent Effect turn out when `Cc1cnn(CC2CCCN2Cc2cc(=O)n3cccc(C)c3n2)c1` (centres undefined) was run?
Answer: 14%

Question: Which Percent Effect does the source give for `CCc1noc(C2CCCCN2C(=O)c2ccoc2C)n1` (centres undefined) here?
Answer: 1.06%

Question: `CCc1noc(C(C)N2CCN(Cc3nc(C)c(C)o3)CC2)n1` (centres undefined) was tested. Which Percent Effect did it give?
Answer: -5.39%

Question: How did the Percent Effect turn out when `Cc1nn(C)c(C)c1C1CCCN1C(=O)c1cc[nH]n1` (centres undefined) was run?
Answer: -1.04%

Question: Which Percent Effect does the source give for `CNC(=O)C1Cn2ccnc2C2(CCN(Cc3cccc(C)n3)CC2)O1` (centres undefined) here?
Answer: 4.32%

Question: With `CN(Cc1ccc(N2CCCCC2)cc1)Cc1noc(C(C)(C)C)n1` as the compound, how does the Percent Effect read?
Answer: -2.15%

Question: With `O=C(Cc1ccc2c(c1)OCCO2)NC1CCCC1` as the compound, how does the Percent Effect read?
Answer: 1.94%

Question: How did the Percent Effect turn out when `CC(C)NC(=O)c1ccc2c(c1)nc1n2CCN(c2ccccc2)C1` was run?
Answer: 26.5%

Question: Which Percent Effect does the source give for `CCN(CC)C(=O)CCNc1cncc(-n2nc(C)cc2C)n1` here?
Answer: 2.15%

Question: Which Percent Effect does the source give for `CCn1nc(CC(C)C)cc1C(=O)N1CC[C@@H](O)C1` here?
Answer: 3.83%

Question: With `O=C(c1ccsc1)N1CCc2c(CNc3ncccn3)n[nH]c2C1` as the compound, how does the Percent Effect read?
Answer: -1.04%

Question: Which Percent Effect does the source give for `Cc1ncsc1CN1C[C@H](C(=O)N2CCCO2)[C@@H]2CCO[C@@H]2C1` here?
Answer: 5.21%

Question: `CC(C)OCC(=O)N1CCCN(Cc2ccc(C#N)cc2)CC1` was tested. Which Percent Effect did it give?
Answer: 8.33%

Question: Which Percent Effect does the source give for `Cc1cc2n(n1)CC(CNCc1ccnc(-n3ccnc3C)c1)CN2` (centres undefined) here?
Answer: 3.43%

Question: Which Percent Effect does the source give for `CCS(=O)(=O)N1CCC(c2nnc(CN3CCCC3)n2C2CC2)CC1` here?
Answer: 7.1%

Question: `O=C(NCCc1ccccn1)NC1CCN(c2ncccn2)CC1` was tested. Which Percent Effect did it give?
Answer: 9.38%

Question: Which Percent Effect does the source give for `CCO[C@@H]1CO[C@@]2(CCCN(C(=O)COc3ccccc3OC)C2)C1` here?
Answer: 6.35%

Question: `O=C(c1ccc2c(c1)COC2)N1CCN(CC2CC2)CC1` was tested. Which Percent Effect did it give?
Answer: 4.43%

Question: For `CN(Cc1ccc(F)cc1)CC1(O)CCCN(CC(C)(C)C)C1=O` (centres undefined), which Percent Effect is on record?
Answer: -7.37%

Target: T1, Tyrosyl-tRNA synthetase, putative (Trypanosoma cruzi (strain CL Brener))
Test: Trypanosoma cruzi tyrosyl tRNA synthetase (TcYRS) SOP
Assay type: functional
Design: scale not given: direction of the effect not stated beside the values
Conditions: 30 µM

Question: With `CN(C)c1cc2c(nn1)CCN(C(=O)C1CCc3ccccc31)C2` (centres undefined) as the compound, how does the Percent Effect read?
Answer: -8.86%

Question: Which Percent Effect does the source give for `Cc1nnc2n1CCN(C(=O)c1cn(-c3ccccc3Cl)nn1)C2` here?
Answer: 16.1%

Question: `Cc1cccnc1NC(=O)NC(C)Cn1cccn1` (centres undefined) was tested. Which Percent Effect did it give?
Answer: 2.44%

Question: How did the Percent Effect turn out when `O=C(NCCNC(=O)N1CCC(c2ccccc2)C1)C1CC1` (centres undefined) was run?
Answer: 14.6%

Question: For `COc1ccnc(N2CCN(C(=O)Cc3ccc(C#N)cc3)CC2)n1`, which Percent Effect is on record?
Answer: 23.5%

Question: Which Percent Effect does the source give for `CN(C(=O)NCCCN1CCCC1)C1CCN(c2ccccc2)C1=O` (centres undefined) here?
Answer: 12.2%

Question: How did the Percent Effect turn out when `Fc1ccc(CNCC2OCCc3cn(CC4CC4)nc32)cc1` (centres undefined) was run?
Answer: 7.69%

Question: `CC1CCCCN1CCNC(=O)c1ccn(-c2ccc(F)cc2)n1` (centres undefined) was tested. Which Percent Effect did it give?
Answer: 23.5%

Question: For `Cc1ccc(NC(=O)N2CCOC(C)C2)cc1Cl` (centres undefined), which Percent Effect is on record?
Answer: 21%

Question: How did the Percent Effect turn out when `Cc1ccc(CN(Cc2ccccn2)C2CC(C)(C)NC(C)(C)C2)s1` was run?
Answer: 3.9%

Question: How did the Percent Effect turn out when `CN(C)c1ncccc1CNC(=O)N1CCCC1CN1CCCCC1` (centres undefined) was run?
Answer: 14.6%

Question: `Cc1nn(CCO)c(C)c1CNC1CCc2c(Cl)cccc21` (centres undefined) was tested. Which Percent Effect did it give?
Answer: 8.64%

Question: `CCc1nc(C(=O)N2CCN(C)CC2C)nn1-c1ccccc1Cl` (centres undefined) was tested. Which Percent Effect did it give?
Answer: 11.1%

Question: `O=C(Cc1ccsc1)N1CCCC(c2n[nH]c3nccnc23)C1` (centres undefined) was tested. Which Percent Effect did it give?
Answer: 9.09%

Question: With `CN(C)CC(=O)N1CCCC2(CCC(=O)N(CCc3c[nH]cn3)C2)C1` (centres undefined) as the compound, how does the Percent Effect read?
Answer: 16.1%

Question: `CCc1n[nH]c(C2CN(C(=O)c3csnn3)CCO2)n1` (centres undefined) was tested. Which Percent Effect did it give?
Answer: 11.8%

Question: Which Percent Effect does the source give for `COc1cccc(CCNC(=O)CN2CCN(C)CC2C)c1` (centres undefined) here?
Answer: 15.8%

Question: Which Percent Effect does the source give for `Oc1ccc(N2CCN(Cc3cc4c(cc3Br)OCCO4)CC2)cc1` here?
Answer: 10.3%

Question: How did the Percent Effect turn out when `CC(C)OCCN(Cc1cccc(O)c1)C1CCC(O)CC1` (centres undefined) was run?
Answer: -1.24%

Question: For `O=C(CCN1CCCC1C1CCCCC1)N1CCc2sccc2C1` (centres undefined), which Percent Effect is on record?
Answer: 11.1%

Question: `Cc1cnn(CC2CCCN2Cc2cc(=O)n3cccc(C)c3n2)c1` (centres undefined) was tested. Which Percent Effect did it give?
Answer: 25.9%

Question: How did the Percent Effect turn out when `CCc1noc(C2CCCCN2C(=O)c2ccoc2C)n1` (centres undefined) was run?
Answer: 5.13%

Question: `CCc1noc(C(C)N2CCN(Cc3nc(C)c(C)o3)CC2)n1` (centres undefined) was tested. Which Percent Effect did it give?
Answer: -7.32%

Question: `Cc1nn(C)c(C)c1C1CCCN1C(=O)c1cc[nH]n1` (centres undefined) was tested. Which Percent Effect did it give?
Answer: 7.59%

Question: How did the Percent Effect turn out when `CNC(=O)C1Cn2ccnc2C2(CCN(Cc3cccc(C)n3)CC2)O1` (centres undefined) was run?
Answer: 10.3%

Question: With `CN(Cc1ccc(N2CCCCC2)cc1)Cc1noc(C(C)(C)C)n1` as the compound, how does the Percent Effect read?
Answer: -6.17%

Question: `O=C(Cc1ccc2c(c1)OCCO2)NC1CCCC1` was tested. Which Percent Effect did it give?
Answer: 7.32%

Question: For `CC(C)NC(=O)c1ccc2c(c1)nc1n2CCN(c2ccccc2)C1`, which Percent Effect is on record?
Answer: 33.3%

Question: `CCN(CC)C(=O)CCNc1cncc(-n2nc(C)cc2C)n1` was tested. Which Percent Effect did it give?
Answer: 3.7%

Question: For `CCn1nc(CC(C)C)cc1C(=O)N1CC[C@@H](O)C1`, which Percent Effect is on record?
Answer: 13.6%

Question: With `O=C(c1ccsc1)N1CCc2c(CNc3ncccn3)n[nH]c2C1` as the compound, how does the Percent Effect read?
Answer: 7.5%

Question: With `Cc1ncsc1CN1C[C@H](C(=O)N2CCCO2)[C@@H]2CCO[C@@H]2C1` as the compound, how does the Percent Effect read?
Answer: 3.7%

Question: With `CC(C)OCC(=O)N1CCCN(Cc2ccc(C#N)cc2)CC1` as the compound, how does the Percent Effect read?
Answer: 17.1%

Question: `Cc1cc2n(n1)CC(CNCc1ccnc(-n3ccnc3C)c1)CN2` (centres undefined) was tested. Which Percent Effect did it give?
Answer: 17.1%

Question: How did the Percent Effect turn out when `CCS(=O)(=O)N1CCC(c2nnc(CN3CCCC3)n2C2CC2)CC1` was run?
Answer: 16.1%
